Unmarked numbers belong to inactive results. Inconclusive results are not listed. A call without a number means that no potency is given here. Activity calls are given as the source filed them. Unless noted, calls come from the whole dose curve.
Experiments:
[1] = Nuclear factor erythroid 2-related factor 2/antioxidant responsive element (Nrf2/ARE) small molecule agonists: qHTS cell viability counter screen in human keratinocytes (AID 1919968; active = well fitted curve in the direction sought with a large enough effect in the repeat runs; an effect the other way counts as inactive or inconclusive; note: nearly all actives have a fitted effect of over 55% in size; note: potency is the fitted concentration of half-maximal effect)
In short: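 In human HaCaT keratinocytes stably expressing an ARE-driven luciferase, compound exposure lasted 23 h at 37 C under 5% CO2. Viable cells are quantified with a protease-based fluorogenic reagent (CellTiter-Fluor) read 1 h after addition.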

[2] = Nuclear factor erythroid 2-related factor 2/antioxidant responsive element (Nrf2/ARE) small molecule agonists: luciferase reporter gene qHTS assay in human keratinocytes (AID 1919969); note: nearly all actives have a fitted effect of over 35% in size
[3] = biological target: Gonadotropin-releasing hormone receptor (Homo sapiens) (UniProt P30968); experiment: Human gonadotropin-releasing hormone receptor (GnRHR) small molecule agonists, calcium flux assay in GnRHR-HEK293 cells (AID 1920063); note: nearly all actives have a fitted effect of over 35% in size
Chain of Gonadotropin-releasing hormone receptor (Homo sapiens) (P30968 whole entry, looked up): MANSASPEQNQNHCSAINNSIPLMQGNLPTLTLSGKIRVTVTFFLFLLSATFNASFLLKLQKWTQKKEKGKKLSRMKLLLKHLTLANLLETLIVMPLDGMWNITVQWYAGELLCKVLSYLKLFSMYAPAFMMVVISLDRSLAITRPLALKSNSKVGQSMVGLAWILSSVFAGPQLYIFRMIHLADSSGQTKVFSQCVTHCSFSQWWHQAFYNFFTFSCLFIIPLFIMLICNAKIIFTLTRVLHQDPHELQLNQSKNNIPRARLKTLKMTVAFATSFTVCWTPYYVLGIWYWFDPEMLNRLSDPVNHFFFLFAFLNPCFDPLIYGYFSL
In short: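 Intracellular calcium rise is the read-out: engineered human GnRHR HEK293 cells, dye-loaded, are exposed to DMSO-dissolved compounds and fluorescence at Ex/Em 480/540 is tracked for 3 min.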

[4] = biological target: KiSS-1 receptor (Homo sapiens) (UniProt Q969F8); experiment: Human kisspeptin (KISS1R) small molecule agonists, calcium flux assay in KISS1R-HEK293 cells (AID 1920064; active = well fitted curve in the direction sought with a large enough effect in the repeat runs; an effect the other way counts as inactive or inconclusive)
Chain of KiSS-1 receptor (Homo sapiens) (Q969F8 whole entry, looked up): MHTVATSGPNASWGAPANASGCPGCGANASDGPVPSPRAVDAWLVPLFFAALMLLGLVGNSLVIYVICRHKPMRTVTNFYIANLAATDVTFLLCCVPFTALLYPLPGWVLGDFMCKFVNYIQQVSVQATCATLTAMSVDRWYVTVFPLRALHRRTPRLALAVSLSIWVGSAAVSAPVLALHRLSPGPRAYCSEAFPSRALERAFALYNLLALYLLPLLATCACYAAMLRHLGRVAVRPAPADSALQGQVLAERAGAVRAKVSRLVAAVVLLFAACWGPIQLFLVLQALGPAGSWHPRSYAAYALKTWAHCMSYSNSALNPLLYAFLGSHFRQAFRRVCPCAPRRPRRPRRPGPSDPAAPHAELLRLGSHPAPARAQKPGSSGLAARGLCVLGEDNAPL
In short: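 Concentration-response testing used 15 concentrations in triplicate on human KISS1R-expressing HEK293 cells. Calcium-dependent fluorescence (Ex/Em 480/540) was followed kinetically for 3 min after compound transfer.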

[5] = G protein-coupled receptor (GPCR) small molecule agonists, calcium flux assay: HEK293 wild type cell line counter screen (AID 1920065)
In short: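 Fluorescence intensity signals activation. After overnight (18 h) culture and a 1 h calcium dye load at 37 C, compounds are added by pin tool and the plate read at 480/540 nm for 3 min in 1 s steps.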

[6] = p53 small molecule agonists, cell-based qHTS assay with human liver microsomes (AID 1963577);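 note: p53 response element beta-lactamase reporter cells with liver microsomes plus NADPH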
In short: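 p53RE-bla cells; 5 h settle, 37 C/5% CO2; cpd + HLM 0.5 mg/mL + NADPH 0.5 mg/mL (final); 16 h 37 C; LiveBLAzer 2 h RT dark; fluorescence readout.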

[7] = p53 small molecule agonists, cell-based qHTS assay with rat liver microsomes (AID 1963578)
In short: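 Rat liver microsome activation: microsomes 0.5 mg/mL, NADPH 0.5 mg/mL final; p53RE-bla cells, 16 h 37 C; LiveBLAzer readout, 2 h RT dark.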

[8] = p53 small molecule agonists, cell-based qHTS assay with human liver microsomes: qHTS cell viability counter screen (AID 1963579); note: nearly all actives have a fitted effect of over 45% in size
In short: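 Luminescent CellTiter-Glo read-out, 30 min at room temperature, gauged cytotoxicity in p53RE-bla cells exposed 16 h at 37 C to DMSO-dissolved compounds with metabolic activation by human liver microsomes and NADPH, each 0.5 mg/mL final.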

[9] = p53 small molecule agonists, cell-based qHTS assay with rat liver microsomes: qHTS cell viability counter screen (AID 1963580); note: nearly all actives have a fitted effect of over 45% in size
In short: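 Counter screen for cytotoxicity under metabolic activation: rat liver microsomes and NADPH, 0.5 mg/mL final each, added with compounds to p53RE-bla HCT-116 cells; 16 h at 37 C, then ATP luminescence read.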

[10] = p53 small molecule agonists, cell-based qHTS assay: qHTS cell viability counter screen (AID 1963581); note: nearly all actives have a fitted effect of over 45% in size; note: potency is the fitted concentration of half-maximal effect
In short: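 Luminescence from CellTiter-Glo, reflecting ATP content, serves as the cytotoxicity measure; it is taken after the 2 h reporter substrate step in HCT-116 p53RE-bla cells dosed for 16 h at 37 C.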

[11] = biological target: 5-hydroxytryptamine receptor 2A (Homo sapiens) (UniProt P28223); experiment: 5-hydroxytryptamine receptor 2A (HTR2A) small molecule antagonists, cell-based qHTS assay (AID 1963586); note: nearly all actives have a fitted effect of over 45% in size
Chain of 5-hydroxytryptamine receptor 2A (Homo sapiens) (P28223 whole entry, looked up): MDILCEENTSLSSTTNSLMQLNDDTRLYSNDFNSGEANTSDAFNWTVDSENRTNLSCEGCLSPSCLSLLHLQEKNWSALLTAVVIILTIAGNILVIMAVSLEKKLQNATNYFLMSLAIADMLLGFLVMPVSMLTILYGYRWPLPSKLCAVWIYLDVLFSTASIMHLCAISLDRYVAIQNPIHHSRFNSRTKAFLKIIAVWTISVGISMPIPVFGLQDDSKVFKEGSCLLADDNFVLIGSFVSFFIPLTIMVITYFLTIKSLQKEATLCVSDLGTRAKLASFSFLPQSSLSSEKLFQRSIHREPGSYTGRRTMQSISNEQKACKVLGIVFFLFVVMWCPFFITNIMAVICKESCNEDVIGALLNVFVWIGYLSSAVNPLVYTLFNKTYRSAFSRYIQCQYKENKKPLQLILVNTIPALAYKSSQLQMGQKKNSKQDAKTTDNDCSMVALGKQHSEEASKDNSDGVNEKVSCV
In short: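 CHO cells stably expressing human HTR2A were plated for 18 h at 37 C, then loaded with calcium dye for 1 h. Compounds were preincubated 5 min at room temperature before DOI (4 nM solution) was added. Kinetic fluorescence was read for 3 min.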

[12] = biological target: 5-hydroxytryptamine receptor 2A (Homo sapiens) (UniProt P28223); experiment: 5-hydroxytryptamine receptor 2A (HTR2A) small molecule agonists, cell-based qHTS assay (AID 1963587); note: nearly all actives have a fitted effect of over 30% in size
In short: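 HTR2A-CHO cells, plated 18 h at 37 C/5% CO2, dye-loaded 1 h at 37 C; compounds in DMSO added by pin tool (agonist mode). Intracellular calcium flux read as kinetic fluorescence on FDSS over 2 min at 1 s intervals.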

[13] = biological target: Muscarinic acetylcholine receptor M1 (Homo sapiens) (UniProt P11229); experiment: Cholinergic receptor muscarinic 1 (CHRM1) small molecule antagonists, cell-based qHTS assay (AID 1963588); note: nearly all actives have a fitted effect of over 40% in size
Chain of Muscarinic acetylcholine receptor M1 (Homo sapiens) (P11229 whole entry, looked up): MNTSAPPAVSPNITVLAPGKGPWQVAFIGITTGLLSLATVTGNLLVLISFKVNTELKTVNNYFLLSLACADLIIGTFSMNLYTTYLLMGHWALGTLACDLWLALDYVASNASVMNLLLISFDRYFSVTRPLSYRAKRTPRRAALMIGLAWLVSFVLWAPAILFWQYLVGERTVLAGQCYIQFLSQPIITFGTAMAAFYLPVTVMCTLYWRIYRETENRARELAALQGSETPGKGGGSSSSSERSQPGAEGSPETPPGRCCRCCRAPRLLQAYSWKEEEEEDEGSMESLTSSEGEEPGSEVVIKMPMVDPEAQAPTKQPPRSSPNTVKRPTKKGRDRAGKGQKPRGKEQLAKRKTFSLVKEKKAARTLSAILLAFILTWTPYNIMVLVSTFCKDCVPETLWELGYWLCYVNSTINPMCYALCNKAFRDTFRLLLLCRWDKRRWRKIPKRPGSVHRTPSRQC
In short: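 Compounds were tested at 15 concentrations in three independent runs. Dye-loaded CHRM1-CHO cells were exposed 5 min at room temperature before stimulation by acetylcholine added at 50nM. Intracellular calcium was read kinetically on FDSS for 3 min.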

[14] = biological target: Muscarinic acetylcholine receptor M1 (Homo sapiens) (UniProt P11229); experiment: Cholinergic receptor muscarinic 1 (CHRM1) small molecule agonists, cell-based qHTS assay (AID 1963589); note: nearly all actives have a fitted effect of over 35% in size
In short: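 Fluorescent calcium dye reports M1 activation in stably transfected CHO cells. Compounds, 15 concentrations, added after 1 h dye loading at 37 C; kinetic reading at 1 sec intervals.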

[15] = cAMP Responsive Elements (CRE) small molecule agonists, cell-based qHTS assay (AID 1963590)
In short: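 Compound exposure lasted 3 h at 37 C/5% CO2 in CRE-bla HEK 293T cells grown in assay medium with 10% dialyzed FBS and 25 mM HEPES. Reporter signal came from LiveBLAzer B/G FRET substrate, 2 h, room temperature.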

[16] = cAMP Responsive Elements (CRE) small molecule antagonists, cell-based qHTS assay (AID 1963591; active = well fitted inhibition curve with a large enough effect in the signal ratio in the repeat runs, not every such curve was filed as active; the % refers to the signal ratio)
In short: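 Stimulation used NKH477 at a final 0.25 uM for 3 h in compound-treated CRE-bla HEK293T cells, seeded 18 h beforehand. Reporter activity was measured with LiveBLAzer B/G FRET substrate after 2 h at room temperature.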

[17] = biological target: Beta-2 adrenergic receptor (Homo sapiens) (UniProt P07550); experiment: Adrenergic beta2 receptor (ADRB2) small molecule antagonists, cell-based qHTS assay (AID 1963592); note: series mostly up to about 92 µM; nearly all actives have a fitted effect of over 50% in size
Chain of Beta-2 adrenergic receptor (Homo sapiens) (P07550 whole entry, looked up): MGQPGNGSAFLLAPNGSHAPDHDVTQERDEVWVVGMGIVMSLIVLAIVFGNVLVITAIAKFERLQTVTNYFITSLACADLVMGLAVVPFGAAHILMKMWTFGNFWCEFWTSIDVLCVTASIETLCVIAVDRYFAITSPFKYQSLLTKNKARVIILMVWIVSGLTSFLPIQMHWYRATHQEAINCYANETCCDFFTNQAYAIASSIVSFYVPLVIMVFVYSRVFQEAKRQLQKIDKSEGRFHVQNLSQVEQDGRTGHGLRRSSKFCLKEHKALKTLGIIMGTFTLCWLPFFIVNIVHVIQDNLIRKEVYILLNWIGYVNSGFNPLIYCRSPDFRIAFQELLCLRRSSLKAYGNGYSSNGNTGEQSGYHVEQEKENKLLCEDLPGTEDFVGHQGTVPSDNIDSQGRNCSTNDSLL
In short: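 Assay format: CHO-ADRB2 cells, 18-20hr seeding at 37C/5% CO2, then compound plus 1nM isoproterenol agonist mix for 0.5hr RT. Homogeneous time-resolved fluorescence cAMP detection after 1hr, expressed as 665/615 nm ratio.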

[18] = biological target: Beta-2 adrenergic receptor (Homo sapiens) (UniProt P07550); experiment: Adrenergic beta2 receptor (ADRB2) small molecule agonists, cell-based qHTS assay (AID 1963593);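 note: CHO cells stably overexpressing human ADRB2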
In short: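 CHO cells stably over-expressing ADRB2 were plated overnight at 37C, then dosed with compounds plus a stimulation mix containing 100uM IBMX and 25uM Ro-20-1724 for 0.5hr at room temperature. cAMP was measured by HTRF competition, 1hr.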

[19] = biological target: D(2) dopamine receptor (Homo sapiens) (UniProt P14416); experiment: Dopamine D2 receptor (DRD2) small molecule agonists, cell-based qHTS assay (AID 1963594); note: nearly all actives have a fitted effect of over 35% in size
Chain of D(2) dopamine receptor (Homo sapiens) (P14416 whole entry, looked up): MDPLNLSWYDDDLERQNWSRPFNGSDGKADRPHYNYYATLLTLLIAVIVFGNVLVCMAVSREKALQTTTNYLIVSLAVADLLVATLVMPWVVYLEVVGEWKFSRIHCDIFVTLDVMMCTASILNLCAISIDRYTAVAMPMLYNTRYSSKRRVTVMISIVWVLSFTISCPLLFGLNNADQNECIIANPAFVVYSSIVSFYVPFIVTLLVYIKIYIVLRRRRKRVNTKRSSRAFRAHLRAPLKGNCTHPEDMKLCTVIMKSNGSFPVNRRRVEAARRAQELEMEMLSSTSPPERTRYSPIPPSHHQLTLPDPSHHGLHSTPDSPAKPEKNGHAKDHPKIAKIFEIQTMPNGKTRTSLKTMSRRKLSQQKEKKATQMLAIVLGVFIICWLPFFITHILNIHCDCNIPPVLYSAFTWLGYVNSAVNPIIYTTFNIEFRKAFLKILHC
In short: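 HEK293 cells stably expressing DRD2 were cultured 24 h at 37 C, then given Ro20-1724 (0.1 mM final) and compounds for 10 min at room temperature. NKH477 (200nM) was then added for 30 min. cAMP was read by HTRF.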

[20] = biological target: D(2) dopamine receptor (Homo sapiens) (UniProt P14416); experiment: Dopamine D2 receptor (DRD2) small molecule antagonists, cell-based qHTS assay (AID 1963595; active = well fitted inhibition curve with a large enough effect in the signal ratio in the repeat runs, with a control signal flat; the % refers to the signal ratio; note: potency is the fitted concentration of half-maximal effect)
In short: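 HEK293 cells stably expressing DRD2, preincubated with 0.1 mM Ro20-1724 and compounds 10 min, were stimulated with 200 nM NKH477 plus 12 nM quinpirole for 30 min at room temperature; cAMP measured by HTRF (665/620 nm).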

| Compound | Potency [1] | Potency [2] | Potency [3] | Potency [4] | Potency [5] | Potency [6] | Potency [7] | Potency [8] | Potency [9] | Potency [10] | Potency [11] | Potency [12] | Potency [13] | Potency [14] | Potency [15] | Potency [16] | Potency [17] | Potency [18] | Potency [19] | Potency [20] |
| --- | --- | --- | --- | --- | --- | --- | --- | --- | --- | --- | --- | --- | --- | --- | --- | --- | --- | --- | --- | --- |
| OC[C@H]1O[C@H](O[C@H]2O[C@H](CO)[C@@H](O)[C@H](O)[C@H]2O)[C@H](O)[C@@H](O)[C@@H]1O | inactive | inactive | inactive | inactive | inactive | inactive | inactive | inactive | inactive | inactive | inactive | inactive | inactive | inactive | inactive | inactive | inactive | inactive | inactive | inactive |
| CC(C)(C)c1n[nH]c(=O)n(N)c1=O | inactive | inactive | inactive | inactive | inactive | inactive | inactive | inactive | inactive | inactive | inactive | inactive | inactive | inactive | inactive | inactive | inactive | inactive | inactive | inactive |
| Cc1cccc2c1ccc1ccccc12 | inactive | inactive | inactive | inactive | inactive | inactive | inactive | inactive | inactive | inactive | inactive | inactive | inactive | inactive | inactive | inactive | inactive | – | inactive | inactive |
| CC12CCC(C(=O)C1=O)C2(C)C (centres undefined) | inactive | inactive | inactive | inactive | inactive | inactive | inactive | inactive | inactive | inactive | inactive | inactive | inactive | inactive | inactive | inactive | inactive | inactive | – | inactive |
| Cc1ccccc1N=O | inactive | inactive | inactive | inactive | inactive | inactive | inactive | inactive | inactive | inactive | – | inactive | inactive | inactive | inactive | inactive | inactive | – | inactive | inactive |
| CCCOCCC | inactive | inactive | inactive | inactive | inactive | inactive | inactive | inactive | inactive | inactive | – | inactive | inactive | inactive | – | inactive | inactive | – | inactive | inactive |
| Clc1ccc(C(c2ccccc2Cl)C(Cl)Cl)cc1 (centres undefined) | 61.1 µM (active) | inactive | inactive | inactive | inactive | inactive | inactive | inactive | inactive | 40.8 µM (active) | – | – | – | – | – | inactive | – | inactive | inactive | – |
| O=C(CCCN1CCC(O)(c2cccc(C(F)(F)F)c2)CC1)c1ccc(F)cc1 | inactive | inactive | inactive | inactive | inactive | inactive | inactive | inactive | inactive | inactive | – | inactive | inactive | inactive | inactive | inactive | inactive | – | inactive | 0.0042 µM (active) |

From PubChem BioAssay (Tox21)
